# “And” between values parts separate entries of the source, which are not always exact repeats. Identical values can stand only once. Records with an inconclusive call do not appear. A call without a number means that no potency is given here. The source made the active and inactive calls. Unless noted, calls come from the whole dose curve; as a rule, active = well fitted curve in the direction sought with a large enough effect; inconclusive = small, poorly fitted or top-dose-only effect, or another doubt; inactive = no such curve, though single readings can be large; an effect the other way counts as inactive or inconclusive.
# Experiments:
# [1] = Cell Viability - HepG2 (AID 433; calls by dose curve;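 note: potency is the fitted concentration of half-maximal effect; cells exposed to compound for 40 hours; potency for ATP loss meaning cytotoxicity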); details: qHTS
# Summary of the method: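 Read-out is luciferase-based quantitation of cellular ATP as a measure of viable HepG2 cells after 40 h treatment at 37 °C. Signal decrease is scaled between DMSO-only and 100 uM tamoxifen controls, with AC50 fitted by the Hill equation.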
# [2] = Cell Viability - HUV-EC-C (AID 542); details: HUV-EC-C endothelial cell viability, qHTS; series mostly up to 92.2 µM;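 note: cells exposed to compound for 40 hours; nearly all actives have a fitted effect of over 35% in size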
# Summary of the method: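 CellTiter-Glo luminescence measured ATP loss in HUV-EC-C cells (1000/well) after 40 hr compound exposure at 37 °C, in complete culture medium. Concentration-response data were Hill-fitted to give AC50.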
# [3] = Cell Viability - Renal Proximal Tubule (AID 545); details: renal proximal tubule cells viability, primary cells of rat origin; at 91.7 µM (top of the series);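 note: cells exposed to compound for 40 hours; nearly all actives have a fitted effect of over 40% in size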
# Summary of the method: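 Luminescent ATP signal (CellTiter-Glo) served as the viability read-out after 40 hr compound exposure of freshly isolated rat proximal tubule cells at 37 °C. Concentration-dependent ATP loss was fitted with the Hill equation to give AC50.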
# [4] = Cell Viability - LYMP2-004 (AID 966); details: LYMP2-004 lymphoblastoid cell viability, qHTS; series mostly up to 92.2 µM; note: nearly all actives have a fitted effect of over 65% in size
# Summary of the method: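 AC50 values come from Hill modelling of concentration-dependent loss of intracellular ATP, measured by CellTiter-Glo luminescence. Human LYMP2-004 lymphoblastoid cells (2500/well) were exposed to compound for 24 h at 37 C.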
# [5] = qHTS assay for small molecule antagonists of peroxisome proliferator-activated receptor delta signaling (AID 588535; active = well fitted inhibition curve with a large enough effect in the signal ratio, with a control signal flat, not every such curve was filed as active; the % refers to the signal ratio;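 for max response: cells co-treated with a PPAR-delta agonist as stimulator during compound exposure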); details: HEK293T PPARd-UAS-bla, beta-lactamase FRET ratio, 18 h; 460 nm channel
# Summary of the method: (§1)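 Fluorescence from CCF4-loaded GeneBLAzer PPAR-delta-UAS-bla HEK293T cells (2 hrs RT loading) quantified reporter inhibition after an 18 hr, 37 C compound exposure across a titration.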
# [6] = molecular target: Peroxisome proliferator-activated receptor delta (Homo sapiens) (UniProt Q03181); assay: as above; details: HEK293T PPARd-UAS-bla, beta-lactamase FRET ratio, 18 h; series mostly up to 76.7 µM
# Sequence of Peroxisome proliferator-activated receptor delta (Homo sapiens) (Q03181 whole entry, looked up): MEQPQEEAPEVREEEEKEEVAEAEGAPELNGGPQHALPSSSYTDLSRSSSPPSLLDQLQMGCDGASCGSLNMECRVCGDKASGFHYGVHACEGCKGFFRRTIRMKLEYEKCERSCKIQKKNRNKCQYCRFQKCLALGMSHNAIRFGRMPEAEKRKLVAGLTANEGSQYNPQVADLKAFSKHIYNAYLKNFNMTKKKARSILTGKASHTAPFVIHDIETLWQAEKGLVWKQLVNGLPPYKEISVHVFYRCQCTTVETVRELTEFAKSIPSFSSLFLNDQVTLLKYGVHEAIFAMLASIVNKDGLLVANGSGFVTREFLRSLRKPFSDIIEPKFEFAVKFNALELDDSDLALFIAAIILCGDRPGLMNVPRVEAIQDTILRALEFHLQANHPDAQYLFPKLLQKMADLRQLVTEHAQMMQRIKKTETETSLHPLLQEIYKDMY
# Summary of the method: as §1
# [7] = molecular target: Peroxisome proliferator-activated receptor gamma (Homo sapiens) (UniProt P37231); assay: qHTS assay for small molecule antagonists of peroxisome proliferator-activated receptor gamma signaling (AID 588537; active = well fitted inhibition curve with a large enough effect in the signal ratio, with a control signal flat, not every such curve was filed as active; the % refers to the signal ratio;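 note: reporter cells co-stimulated with 50 nM rosiglitazone agonist during compound treatment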); details: HEK293 PPARg-UAS-bla, beta-lactamase ratio, antagonist mode; series mostly up to 76.8 µM
# Sequence of Peroxisome proliferator-activated receptor gamma (Homo sapiens) (P37231 whole entry, looked up): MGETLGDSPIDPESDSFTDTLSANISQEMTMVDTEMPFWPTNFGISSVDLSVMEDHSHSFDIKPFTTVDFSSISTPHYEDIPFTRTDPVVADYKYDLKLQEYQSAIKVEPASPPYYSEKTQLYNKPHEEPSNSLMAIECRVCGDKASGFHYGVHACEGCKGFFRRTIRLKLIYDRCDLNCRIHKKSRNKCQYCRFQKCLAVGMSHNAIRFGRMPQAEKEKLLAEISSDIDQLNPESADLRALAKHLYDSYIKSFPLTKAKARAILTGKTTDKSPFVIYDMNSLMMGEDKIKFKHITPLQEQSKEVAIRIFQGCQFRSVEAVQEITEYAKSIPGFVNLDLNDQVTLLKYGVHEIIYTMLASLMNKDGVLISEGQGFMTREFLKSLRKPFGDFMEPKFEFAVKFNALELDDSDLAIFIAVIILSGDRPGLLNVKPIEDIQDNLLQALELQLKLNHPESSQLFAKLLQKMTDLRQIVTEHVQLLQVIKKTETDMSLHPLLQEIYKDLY
# Summary of the method: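 Fluorescence at 460 and 530 nm (405 nm excitation) reported beta-lactamase cleavage of CCF4 after 2 h room-temperature loading. HEK293 reporter cells in 1% charcoal/dextran-treated FBS had received compound and rosiglitazone for 16 h.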
# [8] = qHTS assay for small molecule activators of the nuclear factor-kappa B (NF-kB) signaling pathway (AID 651749; active = well fitted activation curve with a large enough effect in the signal ratio; the % refers to the signal ratio); details: NF-kB-bla ME-180 cells, beta-lactamase FRET ratio, 16 h; stronger effect = higher value
# Summary of the method: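 In this qHTS format, compounds acting as activators increase NF-kB-driven beta-lactamase in ME-180 cells, measured as disrupted FRET after 16 hr exposure at 37C and 5% CO2.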
# [9] = qHTS assay for small molecule disruptors of the mitochondrial membrane potential - 5 hr assay (AID 651755; calls by dose curve; note: nearly all actives have a fitted effect of over 40% in size); details: JC-1-type ratio dye; series mostly up to 92.2 µM
# Summary of the method: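 Read-out: ratiometric Mito-MPS fluorescence, green monomer (ex 490/em 535) vs red mitochondrial aggregate (ex 540/em 590). HepG2 cells treated 5 hr at 37C before 30 min dye loading.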
# [10] = qHTS assay to identify small molecules that stimulate interleukin-8 (IL-8) secretion (AID 651758; active = well fitted activation curve with a large enough effect in the signal ratio; the % refers to the signal ratio); details: HTRF ratio (665/615); series mostly up to 92.2 µM
# Summary of the method: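 Compounds are added to THP-1 cells (2000 per well) and left 16 hrs at 37 C. A labeled anti-IL-8 antibody pair is then added, and IL-8 secretion is measured by time-resolved FRET after 1-3 hrs at room temperature.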
# [11] = Cellular Toxicity (caspase-3) HepG2 (AID 654); details: HepG2 caspase-3 activation, luminescence, 0% = DMSO only, 100% = tamoxifen; series mostly up to 92.2 µM;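 note: cells exposed to compound for 16 hours before reading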
# Summary of the method: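 Caspase 3/7 activation is measured as a luminescence increase (aminoluciferin substrate) after 16 h compound exposure of human hepatocarcinoma HepG2 cells. AC50 values are Hill fits, scaled between DMSO baseline and 100 uM tamoxifen stimulation.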
# [12] = Cellular Toxicity (caspase-3) BJ (AID 658); details: BJ fibroblasts, luminescence, normalized: DMSO 0%, staurosporine 100%; series mostly up to 91.7 µM;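 note: cells exposed to compound for 16 hours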
# Summary of the method: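 qHTS, BJ fibroblasts, 1000 cells/well; 5 hr preincubation, 16 hr compound, 37 °C; Caspase-Glo 3/7 reagent, 1 hr RT; luminescence. DMSO = 0%, 10 uM staurosporine = 100%. Hill-equation AC50.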
# [13] = Cellular Toxicity (caspase-3) SK-N-SH (AID 661); details: SK-N-SH caspase-3 activation, qHTS, DMSO as zero, staurosporine as full; series mostly up to 91.7 µM;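 note: cells exposed to compound for 16 hours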
# Summary of the method: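 Caspase 3/7 activation was read by luminogenic substrate cleavage after 16 hour treatment of SK-N-SH cells. Signal was scaled between DMSO and 10 uM staurosporine, and concentration-response data were fitted with the Hill equation for AC50.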
# [14] = molecular target: Bile acid receptor (Homo sapiens) (UniProt Q96RI1); assay: qHTS assay for small molecule antagonists of farnesoid X receptor signaling (AID 588526; calls by dose curve); details: HEK293T FXR-UAS-bla, beta-lactamase ratio, antagonist mode; series mostly up to 76.7 µM
# Sequence of Bile acid receptor (Homo sapiens) (Q96RI1 whole entry, looked up): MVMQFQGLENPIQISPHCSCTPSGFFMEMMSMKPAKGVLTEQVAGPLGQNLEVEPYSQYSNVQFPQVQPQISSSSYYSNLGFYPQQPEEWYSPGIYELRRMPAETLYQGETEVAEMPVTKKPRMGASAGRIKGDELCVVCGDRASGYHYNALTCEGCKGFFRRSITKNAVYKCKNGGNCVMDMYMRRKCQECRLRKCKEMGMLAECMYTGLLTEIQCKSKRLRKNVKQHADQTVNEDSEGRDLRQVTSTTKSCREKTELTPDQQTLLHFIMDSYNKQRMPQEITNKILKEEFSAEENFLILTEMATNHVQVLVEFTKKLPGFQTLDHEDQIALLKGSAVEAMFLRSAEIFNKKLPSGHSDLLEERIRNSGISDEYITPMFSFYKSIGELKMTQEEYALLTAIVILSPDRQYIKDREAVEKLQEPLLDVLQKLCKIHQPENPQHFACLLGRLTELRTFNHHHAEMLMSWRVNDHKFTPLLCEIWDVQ
# Summary of the method: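 Antagonist mode: titrated compounds tested against chenodeoxycholic acid stimulation (normalized to 50 uM CDCA and DMSO) in GeneBLAzer HEK293T cells for 16 h. Beta-lactamase read by CCF4 fluorescence; IC50 from Hill fits.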
# [15] = molecular target: Voltage-gated inwardly rectifying potassium channel KCNH2 (Homo sapiens) (UniProt Q12809); assay: qHTS Assay for Small Molecule Inhibitors of the Human hERG Channel Activity (AID 588834); details: U2OS BacMam hERG, FluxOR thallium flux fluorescence; series mostly up to 92.2 µM;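 note: top concentration of the series differs between compounds; lower thallium flux fluorescence means stronger hERG block; nearly all actives have a fitted effect of over 50% in size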
# Sequence of Voltage-gated inwardly rectifying potassium channel KCNH2 (Homo sapiens) (Q12809 whole entry, looked up): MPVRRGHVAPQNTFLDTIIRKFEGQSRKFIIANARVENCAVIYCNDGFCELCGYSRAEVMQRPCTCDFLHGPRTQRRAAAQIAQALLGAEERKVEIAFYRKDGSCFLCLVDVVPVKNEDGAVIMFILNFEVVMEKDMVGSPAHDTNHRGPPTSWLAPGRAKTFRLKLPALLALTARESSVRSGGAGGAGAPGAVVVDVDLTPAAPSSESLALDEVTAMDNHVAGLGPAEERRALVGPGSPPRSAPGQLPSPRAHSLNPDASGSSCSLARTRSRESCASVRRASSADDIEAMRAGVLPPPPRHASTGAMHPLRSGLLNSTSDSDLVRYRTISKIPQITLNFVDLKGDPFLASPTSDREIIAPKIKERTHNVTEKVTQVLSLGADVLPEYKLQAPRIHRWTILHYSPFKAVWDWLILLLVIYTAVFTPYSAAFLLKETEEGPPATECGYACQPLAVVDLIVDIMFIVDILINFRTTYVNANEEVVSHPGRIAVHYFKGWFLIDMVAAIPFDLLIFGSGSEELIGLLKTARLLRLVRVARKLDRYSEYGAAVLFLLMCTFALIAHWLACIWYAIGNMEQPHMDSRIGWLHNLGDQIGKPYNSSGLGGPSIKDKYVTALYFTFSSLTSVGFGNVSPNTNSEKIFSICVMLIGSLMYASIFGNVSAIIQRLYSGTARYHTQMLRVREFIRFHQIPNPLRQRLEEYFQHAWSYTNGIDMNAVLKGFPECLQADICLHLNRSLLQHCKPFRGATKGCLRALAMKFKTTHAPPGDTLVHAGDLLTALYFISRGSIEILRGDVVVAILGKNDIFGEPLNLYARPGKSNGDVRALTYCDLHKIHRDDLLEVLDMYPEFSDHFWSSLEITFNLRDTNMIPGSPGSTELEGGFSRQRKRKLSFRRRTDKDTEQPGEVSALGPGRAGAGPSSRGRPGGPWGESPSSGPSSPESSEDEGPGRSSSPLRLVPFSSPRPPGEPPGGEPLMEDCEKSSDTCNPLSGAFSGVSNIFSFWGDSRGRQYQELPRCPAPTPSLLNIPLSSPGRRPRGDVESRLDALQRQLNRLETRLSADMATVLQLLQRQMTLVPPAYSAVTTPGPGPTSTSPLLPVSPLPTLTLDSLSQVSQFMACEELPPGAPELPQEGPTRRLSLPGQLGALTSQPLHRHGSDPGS
# Summary of the method: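 Step 1: BacMam hERG transduction of U2OS, 4 hrs RT. Step 2: overnight 37 °C, plate 2000 cells/well, 4 hr. Step 3: FluxOR load, compound 10 min, stimulate, read fluorescence.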
# [16] = Cell Viability - LYMP2-003 (AID 965); details: LYMP2-003 lymphoblastoid cell viability; series mostly up to 92.2 µM;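 note: cells exposed to compounds for 24 h before reading; nearly all actives have a fitted effect of over 50% in size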
# Summary of the method: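 Seed 2500 lymphoblastoid cells/well; incubate 5 hr, 37 C; add compounds; incubate 24 hr, 37 C; add CellTiter-Glo, 30 min RT; read luminescence. AC50 from Hill fit.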
# [17] = Cell Viability - LYMP2-023 (AID 975); details: LYMP2-023 lymphoblastoid cell viability; series mostly up to 92.2 µM;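 note: cellular ATP measured by luciferase luminescence as viability proxy; nearly all actives have a fitted effect of over 55% in size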
# Summary of the method: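 Intracellular ATP, read by CellTiter-Glo luminescence, reports viability after 24 hr compound exposure at 37 C. 2500 lymphoblastoid cells/well (LYMP2-023) seeded 5 hr beforehand; Hill fits give AC50; positive control tetraoctylammonium bromide.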
# [18] = Cell Viability - LYMP2-012 (AID 982); details: LYMP2-012 lymphoblastoid cell viability qHTS; series mostly up to 92.2 µM;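 note: cellular ATP by luciferase luminescence where a drop means cytotoxicity; cells exposed to compound for one day before reading; nearly all actives have a fitted effect of over 55% in size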
# [19] = Cell Viability - LYMP2-006 (AID 978); details: LYMP2-006 lymphoblastoid cell viability, qHTS; series mostly up to 92.2 µM; note: nearly all actives have a fitted effect of over 60% in size
# Summary of the method: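 Cells are seeded at 2500 per well and rested 5 hr at 37 C. Compounds are added across a concentration series for 24 hr at 37 C, after which ATP is quantified by luciferase luminescence.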
# [20] = molecular target: Retinoic acid receptor RXR-alpha (Homo sapiens) (UniProt P19793); assay: qHTS assay for small molecule antagonists of retinoid X receptor alpha signaling (AID 588546; active = well fitted inhibition curve with a large enough effect in the signal ratio, with a control signal flat, not every such curve was filed as active; the % refers to the signal ratio;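 note: cells stimulated with 9-cis-retinoic acid as agonist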); details: HEK293T RXRa-UAS-bla, beta-lactamase ratio, antagonist mode
# Sequence of Retinoic acid receptor RXR-alpha (Homo sapiens) (P19793 whole entry, looked up): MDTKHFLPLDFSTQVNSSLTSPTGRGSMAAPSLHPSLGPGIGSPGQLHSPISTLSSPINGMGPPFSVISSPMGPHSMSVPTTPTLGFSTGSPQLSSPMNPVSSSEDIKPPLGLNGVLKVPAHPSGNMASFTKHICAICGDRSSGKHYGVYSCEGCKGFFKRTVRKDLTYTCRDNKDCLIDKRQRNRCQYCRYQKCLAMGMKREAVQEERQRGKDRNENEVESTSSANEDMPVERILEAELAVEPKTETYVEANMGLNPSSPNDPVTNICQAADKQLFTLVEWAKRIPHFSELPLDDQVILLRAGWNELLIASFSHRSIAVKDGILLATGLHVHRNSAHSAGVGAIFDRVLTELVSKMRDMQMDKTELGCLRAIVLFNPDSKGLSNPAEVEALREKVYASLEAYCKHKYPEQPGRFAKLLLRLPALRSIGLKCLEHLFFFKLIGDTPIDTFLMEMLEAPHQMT
# Summary of the method: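 Beta-lactamase reporter inhibition, read as CCF4 fluorescence ratio (ex 405, em 460/530 nm) after 2 h at RT. HEK293T UAS-bla cells, 2500/well, were stimulated with 9-cis-RA at 500 or 100 nM final alongside test compound for 18 h at 37 C.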
SMILES,Potency [1],outcome [2],"activity change, negative = cytotoxicity [3]",Potency [4],max response [5],Potency [6],outcome [7],activation [8],Potency [9],Potency [10],outcome [11],outcome [12],outcome [13],outcome [14],Potency [15],Potency [16],Potency [17],Potency [18],Potency [19],max response [20]
ClCCCl,> 92 µM (inactive),inactive,-0.883% (inactive),inactive,-25.6% and 21.1%,inactive,inactive,-0.0783% (inactive) and -1.06% (inactive) and -1.29% (inactive),inactive,inactive,–,–,–,–,–,–,–,–,–,–
C/C=C\c1ccc(OC)cc1,> 92 µM (inactive),–,–,inactive,-7.78%,inactive,inactive,-0.604% (inactive),–,inactive,inactive,inactive,inactive,inactive,inactive,–,–,–,–,–
Cc1ccccc1C,–,–,–,–,-3.07% and -4.26%,inactive,–,-0.0827% (inactive) and -0.301% (inactive),–,–,inactive,–,–,–,–,inactive,inactive,inactive,–,–
Cc1cccc([N+](=O)[O-])c1C,> 92 µM (inactive),inactive,–,inactive,-14.5% and -6.43%,inactive,inactive,-0.813% (inactive) and -0.315% (inactive),inactive,inactive,–,inactive,inactive,–,inactive,inactive,–,–,inactive,–
COC(=O)CCCCC(=O)OC,–,–,–,–,25.3% and -0.778%,inactive,inactive,–,–,inactive,inactive,–,–,inactive,inactive,inactive,–,–,–,–
O=C(O)CC(C(=O)O)C(CC(=O)O)C(=O)O (stereo unspecified),–,inactive,–,inactive,5.81%,inactive,inactive,-0.643% (inactive) and 0.457% (inactive),–,inactive,–,inactive,–,inactive,–,–,–,inactive,–,-2.56% (inactive) and -11.2% (inactive)
COCC(=O)O,–,–,–,inactive,5.18% and 13.7%,inactive,inactive,0.0746% (inactive) and -0.444% (inactive),–,–,–,inactive,–,–,inactive,inactive,–,–,–,–
C=Cc1ccccc1Cl,–,–,-4.37% (inactive),inactive,-3.33%,inactive,–,-1.19% (inactive),–,inactive,inactive,–,–,inactive,inactive,–,inactive,inactive,–,–
CN(C)C=O,–,–,–,inactive,–,–,inactive,0.506% (inactive) and -0.104% (inactive) and -1.7% (inactive),–,inactive,inactive,inactive,–,inactive,inactive,inactive,inactive,–,–,–

# — PubChem BioAssay (NCATS)
